# A selection: hits, their analogues and other compounds. The true share with any hit is near 2.5%.
# ASK1 inh: human ASK1 kinase inhibition, primary screen; AlphaScreen MKK6 phosphorylation by ASK1, luminescence; Q99683; actives 0.99% (n = 22,000); AID 1159602; inhibition, % at 7.44 µM; in the data active = inhibition above about 35%;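 note: 0% = median of compound wells and 100% = no enzyme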
# ULK1 inh: inhibitors of human ULK1 kinase | actives 1.9% (n = 30,000) | AID 1259251 | AlphaScreen Atg13 phosphorylation by ULK1, luminescence | O75385 | inhibition, % at 5.96 µM; in the data active = inhibition above about 43%;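 note: 0% = median of compound wells and 100% = no enzyme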
# An asterisk follows results filed as active; . = no result given.
SMILES,ASK1 inh,ULK1 inh
O=C(NCc1cccnc1)c1ccc2nc(-c3ccccc3)sc2c1,1,-22
COc1ccnc2c1c(=O)n(Cc1ccccn1)c(=O)n2C,.,-6
COc1cc(NC(=O)c2cccc(-n3cc(/C=C/C(=O)c4ccccc4)cn3)c2)ccc1CN(C)C,-18,21
CNC(=O)c1ccccc1Nc1cc(NC(=O)Cc2ccsc2)ncc1C(F)(F)F,-1,52*
O=C(CCl)Nc1ccc2nsnc2c1,.,2
CN(c1ncccc1CNc1nc(Nc2ccc3c(c2)CC(=O)N3)ncc1C(F)(F)F)S(C)(=O)=O,26,78*
CC[C@@H](C(=O)[C@@H](C)[C@@H](O)[C@H](C)[C@@H]1O[C@@H]([C@@H](CC)C(=O)O)CC[C@@H]1C)[C@H]1O[C@]2(C=C[C@@H](O)[C@]3(CC[C@@](C)([C@H]4CC[C@](O)(CC)[C@H](C)O4)O3)O2)[C@H](C)C[C@@H]1C,.,-4
Clc1ccc(CN2CCC[C@H]2c2nc3ccc(-c4ccncc4)cc3n2Cc2ccc(Cl)cc2)cc1,-12,-20
O=C(Nc1ccc(N2CCOCC2)cc1)C1CCN(c2ccc(Nc3ccc(C(F)(F)F)cc3)nn2)CC1,16,25
O=C(NCc1ccccc1)c1cccc(NCCCN2CCCC2=O)c1,-6,54*
O=C1c2ccccc2-c2n[nH]c3cccc1c23,-43,76*
CC(C)n1cnc2c(NCCO)nc(Nc3ccncn3)nc21,-22,22
Cn1ncc(C(N)=O)c1Nc1ccnc(Nc2ccc(N3CCOCC3)cc2)c1,-11,5
CC(C)N(CCNC(=O)c1ccc2nc(-c3cccs3)sc2c1)C(C)C,-10,-6
Nc1n[nH]c2c(Br)cc(NC(=O)C3COc4ccccc4O3)cc12 (centres undefined),-26,58*
Cc1ncn(-c2ccc(Nc3nccc(-c4ccc(N5CCCC(O)C5)c(C#N)c4)n3)cc2)n1 (centres undefined),-7,80*
CC(C)n1c(NCCN2CCOCC2)nc2c(NCCCN3CCCC3=O)ncnc21,-14,6
O=C(Nc1ccc(N2CCOCC2)cc1)c1cccc(Nc2ccncn2)n1,-30,52*
Fc1cc(-c2nc(Nc3cccc(Cn4ccnc4)c3)ncc2F)cc(N2CCOCC2)c1,20,79*
O=C(O)c1cc(O)c(O)c(O)c1,.,-8
O=C(Cc1cn(-c2ccc(NCCCN3CCCC3=O)nn2)c2ccccc12)Nc1ccc(N2CCOCC2)cc1,-1,47*
Nc1nc(NCc2ccc3c(c2)OCO3)cc(Nc2ccc(N3CCOCC3)cc2)n1,33,16
Cc1ncn(-c2ccc(Nc3ncc(Cl)c(Nc4ccccc4-c4ncn(C)n4)n3)cc2)n1,10,2
Cc1onc(-c2nc(Nc3ccc(-n4cnc(N5CCOCC5)n4)cc3)ncc2Cl)c1-c1cnn(C)c1,14,-22
Cc1noc(C)c1-c1cc(C(=O)NCc2ccccc2)ccn1,4,9
SMILES,ASK1 inh,ULK1 inh
O=C(Nc1ccc(N2CCOCC2)cc1)c1csc(Nc2ccncn2)n1,-14,42
Fc1ccc(-c2n[nH]c3ccc(-c4ncn[nH]4)cc23)cc1,-69,71*
CC(=O)Nc1c([N+](=O)[O-])sc2ccccc12,.,10
C=CCNc1nc(Cl)nc(NC(C)(C)CO)n1,.,-3
C[C@@H]1CN(C(=O)Nc2cccc(Nc3nccc(-c4ccc(N5CCC(O)CC5)c(C#N)c4)n3)c2)C[C@H](C)O1,-16,76*
Cn1nccc1Nc1ccc(-n2cc(CC(=O)Nc3ccc4c(c3)OCO4)c3ccccc32)nn1,21,30
Cc1ncn(-c2ccc(Nc3ncc4cccc(-c5ccnn5C)c4n3)cc2)n1,-26,52*
CC(=O)Nc1ccc(Nc2cc(C)nc(-c3cccc(C(C)=O)c3)n2)cc1,8,-2
CC(=O)Nc1ccc(Nc2nc(-c3ccc(N4CCOCC4)nc3)nc3c2ncn3C(C)C)cc1,10,44*
COc1cc(Nc2nc(Nc3cccnc3)ncc2C)cc(OC)c1OC,5,33
CN1CCc2cccc3c2[C@H]1Cc1ccc(O)c(O)c1-3,.,46*
Cc1c[nH]c(=O)c2cccc(S(=O)(=O)N3CCCNC[C@@H]3C)c12,0,47*
O=C1CCCN1CCn1cnc2c(Nc3ccccc3)nc(Nc3ccc(N4CCOCC4)cc3)nc21,9,4
FC(F)(F)c1ccc(Cn2cnc3c(NC4CCN(Cc5ccccc5)CC4)nc(Nc4ccccc4)nc32)cc1,2,-7
O=C(NCCN1CCOCC1)c1cccc(C(=O)N2CCC(Nc3ccccc3Cl)CC2)c1,3,1
CCCCC(CC)COC(=O)C(C#N)=C(c1ccccc1)c1ccccc1 (centres undefined),.,-8
O=C(NCCOc1ccccc1)C1CCN(c2ccc(Nc3cnccn3)nn2)CC1,-13,-6
N#C/C(=C\Nc1ccc(C(N)=O)cc1)c1nc(-c2ccc([N+](=O)[O-])cc2)cs1,.,-8
Cc1[nH]ncc1-c1ccc2nc(C3COc4ccccc4O3)nc(SCCN(C)C)c2c1 (centres undefined),9,-18
CC(=O)Nc1ccc(Nc2nc(N3CCN(c4ccccn4)CC3)nc3c2ncn3Cc2ccc(C(F)(F)F)cc2)cc1,6,-58
Cn1nccc1Nc1cc(NCc2ccccc2)ncn1,1,1
O=C(NCc1cccc(C(F)(F)F)c1)c1ccc2nc(Nc3ncccn3)sc2c1,-6,2

# Screening results: PubChem, The Scripps Research Institute Molecular Screening Center
